Only some compounds are listed: those with a hit (about 4.2% of all), similar ones and a draw of the others.
hcDAF12 agonist = activates DAF-12 receptor from parasite H. contortus. HEK293 hcDAF-12 lit1-tk-luc reporter, luminescence; 0% DMSO, 100% Δ7-dafachronic acid. activation, % at 6.8 µM. hit rate 1.4% among 370,000. AID 652067;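 active = activation above the mean of all tested compounds plus 3 SD, cut at about 5.5% in these data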;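 note: 100% = response to 3 µM Δ7-dafachronic acid high control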
Wnt act = Wnt/beta-catenin pathway activation; Wnt/beta-catenin reporter cell assay, activator, plate reader; hit rate 1.2% among 300,000; activation, % at 9.35 µM; in the data active = activation above about 30%, passing the limit was not always enough;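 note: 0% = neutral control wells and 100% = positive control wells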
esBAF inh = SWI/SNF esBAF complex inhibition. mouse ES cells, Bmi1-luciferase knock-in reporter, 24 h; 100% = twice the neutral-well signal. reporter increase, % at 12.5 µM. hit rate 2% among 350,000; in the data active = activation above about 40%;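 note: 0% = median of the plate's neutral control wells and 100% = double that signal; a rise in the Bmi1 reporter signal indicates esBAF inhibition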
DAX1 inh = DAX1 (NR0B1) inhibition, primary screen. inhibition, % at 6.8 µM. HEK293T StAR-luciferase reporter, SF-1/DAX-1 repression relief. AID 652010. hit rate 1.1% among 370,000;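 active = inhibition above the mean over all tested compounds plus 3 SD, cut at about 3.6% in these data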;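 note: 0% = DAX-1 cells with DMSO and 100% = cells lacking DAX-1 with DMSO; higher inhibition means more luminescence from relief of DAX-1 repression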
hgDAF12 agonist = hgDAF-12 agonism, primary luciferase screen; HEK293 GAL4-hgDAF12 UAS-luciferase reporter, agonist luminescence; normalized to butyrate control; activation, % at 6.8 µM; hit rate 1.8% among 370,000; AID 687014;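 active = activation above a cutoff set at the mean of all screened compounds plus 3 SD, cut at about 10% in these data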;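 note: 0% = DMSO wells and 100% = sodium butyrate wells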
ssDAF12 agonist = activators of S. stercoralis DAF-12 nuclear receptor; HEK293 ssDAF-12/GRIP1 lit1-tk-luc reporter, luminescence; % of 3 µM dafachronic acid response; activation, % at 6.8 µM; hit rate 1% among 370,000;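 active = activation above the mean over all tested compounds plus 3 SD, cut at about 0.9% in these data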;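 note: 0% = DMSO-only wells and 100% = 3 µM delta7-dafachronic acid wells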
LXRb hcDAF ctr = LXR-beta agonism as hcDAF-12 counter-screen; AID 743027; activation, % at 6.8 µM; 3,400 tested, under 10 active; shares compounds with hcDAF12 agonist; HEK293 Gal4-LXR tk-luc reporter, luminescence, 24 h; normalized: DMSO 0%, positive control 100%;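 active = mean percent activation of the reporter above a cutoff set as the average over tested compounds plus their standard deviation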
Target sequence (P55055 whole entry, looked up, the tested form may be a part): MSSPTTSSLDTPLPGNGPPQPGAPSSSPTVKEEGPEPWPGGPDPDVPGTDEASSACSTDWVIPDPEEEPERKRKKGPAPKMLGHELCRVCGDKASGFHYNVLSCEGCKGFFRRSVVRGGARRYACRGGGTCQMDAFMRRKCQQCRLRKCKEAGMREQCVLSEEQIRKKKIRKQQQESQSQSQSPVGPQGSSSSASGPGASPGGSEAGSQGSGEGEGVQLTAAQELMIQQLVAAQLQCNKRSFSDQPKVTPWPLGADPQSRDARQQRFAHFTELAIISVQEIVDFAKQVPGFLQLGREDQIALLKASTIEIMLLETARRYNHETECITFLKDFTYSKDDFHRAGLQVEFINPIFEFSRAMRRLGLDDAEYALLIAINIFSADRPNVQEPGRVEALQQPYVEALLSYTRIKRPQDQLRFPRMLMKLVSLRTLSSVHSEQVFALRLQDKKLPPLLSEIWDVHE
hcDAF12 conf = confirmation of H. contortus DAF-12 agonists. shares compounds with hcDAF12 agonist. HEK293 hcDAF-12 lit1-tk-luc reporter, luminescence; % of Δ7-dafachronic acid response. activation, % at 6.8 µM. hit rate 61% among 3,400;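 active = mean activation across triplicate tests above the threshold derived from the earlier primary screen, cut at about 5.5% in these data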;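 note: 0% = DMSO only wells and 100% = 3 µM Δ7-dafachronic acid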
hgDAF12 ag = hgDAF-12 agonism, confirmation assay; shares compounds with hgDAF12 agonist; HEK293 GAL4-hgDAF12 luciferase reporter, agonist mode; percent of butyrate response; activation, % at 6.8 µM; AID 743050; hit rate 80% among 3,300;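 active = mean activation over triplicate wells above the hit cutoff derived from the earlier primary screen, cut at about 11% in these data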;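 note: 0% = DMSO low control and 100% = 2 mM sodium butyrate high control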
LXRb DAF12 ctr = LXR-beta agonism as DAF-12 counter-screen | activation, % at 6.8 µM | shares compounds with hgDAF12 agonist | 3,300 tested, under 10 active | HEK293 Gal4-LXR luciferase reporter, 24 h;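 active = mean activation of the triplicate above a set limit carried over from the primary screen, none filed active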
* hit, by the source's call; u = inconclusive; x = no result shown.

SMILES	hcDAF12 agonist	Wnt act	esBAF inh	DAX1 inh	hgDAF12 agonist	ssDAF12 agonist	LXRb hcDAF ctr	hcDAF12 conf	hgDAF12 ag	LXRb DAF12 ctr
Cc1ccccc1NC(=O)c1cc2ccccc2o1	7.7*	18	47*	2	14*	0	1	9.2*	16*	1
CCc1nnc(NC(=O)c2ccc3ccccc3n2)s1	13*	7	u	3.9*	14*	2.6*	1	15*	18*	1
N/C(=N\NC(=O)Nc1ccccc1)c1ccccn1	7.7*	36*	x	3	5	0	0	2	x	x
C[C@H](CO)N1C[C@H](C)[C@@H](CN(C)C(=O)Nc2ccc(C(F)(F)F)cc2)OCCCC[C@H](C)Oc2ccc(NC(=O)Nc3ccc(F)cc3)cc2C1=O	x	x	5	x	x	x	x	x	x	x
Cc1cc(C)c(C#N)c(SCc2nc3ccccc3[nH]2)n1	18*	x	x	3	15*	3.6*	1	11*	12*	0
CN1/C(=C\C=C2/SC(=S)NC2=O)C(C)(C)c2ccccc21	-4	-1	-21	-3	-5	-3	x	x	x	x
c1ccc(-c2ccc(-c3ccccc3)[nH]2)cc1	6.8*	0	72*	3	19*	0	1	3	15*	0
O=C(C[C@@H]1CC[C@@H]2[C@H](COC[C@@H](O)CN2C(=O)c2cccnc2)O1)Nc1ccc(-c2ccccc2)cc1	x	x	8	x	x	x	x	x	x	x
Cc1c(NC(=O)c2cccs2)cccc1NC(=O)c1cccs1	-1	-2	x	-2	-2	-1	x	x	x	x
O=C(N/N=C/c1cccnc1)c1ccccc1OCc1cccc(Br)c1	0	-2	x	-1	0	-2	x	x	x	x
CCCc1cn(CC[C@H]2CC[C@H](NC(=O)C3CCC3)[C@@H](CO)O2)nn1	x	x	3	x	x	x	x	x	x	x
CCCSc1nnc(-c2ccccc2N)c(=O)[nH]1	7.1*	x	22	3	8	0	1	7.2*	x	x
COc1ccc(C(=O)O/N=C(\N)c2ccccc2)cc1	8.7*	27	-22	3	14*	1.9*	2	6.7*	18*	1
CC(=O)N1N=C(c2ccccc2O)OC1(C)CC(=O)Nc1ccccc1 (stereo unspecified)	6.8*	x	x	0	-1	0	0	4	x	x
C[C@H]1CN([C@@H](C)CO)C(=O)c2cc(-c3ccccc3)cnc2O[C@H]1CN(C)C(=O)c1cccc(F)c1	x	x	-4	x	x	x	x	x	x	x
Cc1ccc(N=Nc2c(N)nn3c(N)c(C#N)c(C)nc23)cc1	0	0	-7	1	2	-1	x	x	x	x
COCC(=O)Nc1ccc2c(c1)[C@@H]1C[C@@H](CC(=O)NCC3CC3)O[C@H](CO)[C@@H]1O2	x	x	-2	x	x	x	x	x	x	x
CS(=O)(=O)Nc1ccc2c(c1)[C@H]1C[C@@H](CC(=O)N3CCOCC3)O[C@H](CO)[C@H]1O2	x	x	1	x	x	x	x	x	x	x
O=C(/C=C/c1ccccc1)c1c[nH]c2ccccc12	12*	46*	20	3	20*	3.8*	2	8.3*	19*	1
O=C(Nc1nc2ccccc2s1)C1=NN(c2ccccc2)C(=O)CC1	6.8*	11	x	0	1	-1	0	4	x	x
Cc1nc(N)sc1N=Nc1ccc(Br)cc1	8.6*	x	75*	3.9*	17*	1.5*	1	4	21*	1
O=C(Nc1ccccc1)c1cc2ccccc2o1	13*	35*	-8	3	19*	1.9*	2	17*	22*	1
